# Data as given in PubChem BioAssay (Tox21).
# Results filed as inconclusive are left out. A call without a number means that no potency is given here. Values without a mark were called inactive. The source made the active and inactive calls. Calls follow the shape of the dose curve; as a rule, active = well fitted cell-killing curve with a large enough effect in the repeat runs; inconclusive = weak or mixed curves, or effect the other way; inactive = flat fitted curve, though single readings scatter.
# Assay: qHTS RealTime-Glo MT Cell Viability Assay in HepG2 cells - 40 hour (AID 1224870); also: nearly all actives have a fitted effect of over 50% in size
# Conditions: RealTime-Glo luminescence; series mostly up to 76.8 µM; activity change, negative = cytotoxic: at the top concentration
# Text: National Center for Advancing Translational Sciences [NCATS]
# NIH Chemical Genomics Center [NCGC]
# U.S. Environmental Protection Agency [EPA]
# National Institutes of Environmental Health Sciences [NIEHS]
# National Toxicology Program [NTP]
# U.S. Food and Drug Administration [FDA]
# Measure of cell viability is critical in the cell-base assay. Analysis of cell viability is necessary for the characterization of cell responses to cytotoxic drugs and environmental stress. A RealTime-Glo MT Cell Viability Assay to monitor cell viability in real time of continues cell culture during 40 hours of compound treatment was used to screen Tox21 10K library compounds in HepG2 cells. The RealTime-Glo MT Cell Viability Assay is a nonlytic, homogeneous, bioluminescent method to measure cell viability in real time using a simple, plate-based method. The assay involves adding NanoLuc luciferase and a cell-permeant prosubstrate to cells in culture. Viable cells reduce the proprietary prosubstrate to generate a substrate for NanoLuc luciferase. This substrate diffuses from cells into the surrounding culture medium, where it is rapidly used by the NanoLuc Enzyme to produce a luminescent signal. The signal correlates with the number of viable cells, making the assay well suited for cytotoxicity studies.
# Tox21 Assay Protocol Summary:
# The mixture of HepG2 cell suspension and reagents were dispensed at 600cells/6 ul/well in 1536-well tissue culture treated black solid bottom plates using a Multidrop dispenser. After the assay plates were incubated at a 37 C/5% CO2 incubator for 5 hours, 23 nL of compounds dissolved in DMSO, positive and negative controls was transferred to the assay plate by a pintool work station. The plates were incubated at 37 C for 40 hours. The luminescence intensity were measured at 0h, 8h, 16h, 24h, 32h and 40h time points using ViewLux plate reader during compound treatment.
SMILES,Potency,"activity change, negative = cytotoxic [%]"
Oc1ccc2ccccc2c1N=Nc1ccccc1,inactive,–
CC(=O)Nc1ccc(C(=O)O)cc1,inactive,–
O=C1CCCCC1,inactive,–
CCCCCCOC(C)=O,inactive,–
NCc1cccc(CN)c1,inactive,–
CS(=O)(=O)c1ccc([C@@H](O)[C@@H](CO)NC(=O)C(Cl)Cl)cc1,inactive,–
CC(C)Cc1ccccc1,inactive,–
CC(C)n1c(/C=C/[C@@H](O)C[C@@H](O)CC(=O)O)c(-c2ccc(F)cc2)c2ccccc21,–,-18
O=C(O)c1ccc([N+](=O)[O-])cc1,inactive,–
CNC[C@H](O)[C@@H](O)[C@H](O)[C@H](O)CO,inactive,–
Cc1cc(O)cc(C)c1Cl,inactive,–
CC1COc2ccccc2N1C(=O)C(Cl)Cl (stereo not given),inactive,–
CC1CC(OC(=O)c2ccccc2O)CC(C)(C)C1 (stereo not given),inactive,–
C=CC(=O)OCCCCCCCC(C)C,inactive,–
COCC(C)O (stereo not given),inactive,–
OC[C@@H](O)[C@@H](O)[C@H](O)[C@@H](O)CO,inactive,–
CCCCC(CC)C(=O)OCCOCCOCCOC(=O)C(CC)CCCC (stereo not given),inactive,–
Cc1ccc(N)c(S(=O)(=O)O)c1,inactive,–
CC(=O)[C@@]1(O)CC[C@H]2[C@@H]3CCC4=CC(=O)CC[C@]4(C)[C@H]3CC[C@@]21C,inactive,–
CCOC(=O)[C@H](CCc1ccccc1)N[C@@H](C)C(=O)N1Cc2ccccc2C[C@H]1C(=O)O,inactive,–

SMILES,Potency,"activity change, negative = cytotoxic [%]"
CCCCC(CC)COC(C)=O (stereo not given),inactive,–
O=C(c1ccc(O)cc1)c1ccc(O)cc1O,inactive,–
C=C(C#N)C(=O)OCC,inactive,–
C=C(C)C(=O)OCCCCCC,inactive,–
CC(C)(CO)COC(=O)C(C)(C)CO,inactive,–
C[C@@H]1O[C@@H](OC[C@H]2O[C@@H](Oc3c(-c4ccc(O)c(O)c4)oc4cc(O)cc(O)c4c3=O)[C@H](O)[C@@H](O)[C@@H]2O)[C@H](O)[C@H](O)[C@H]1O,inactive,–
O=S(=O)(Oc1ccc(Cl)cc1Cl)c1ccccc1,inactive,–
CC(C)(C)C(=O)C1C(=O)c2ccccc2C1=O,inactive,–
CCCCCCCCCCC=CC1CC(=O)OC1=O (stereo not given),inactive,–
CCCCCC/C=C/CCCCCCCC(=O)O,inactive,–
CC1=C(CC(=O)O)c2cc(F)ccc2/C1=C\c1ccc(S(C)=O)cc1 (stereo not given),inactive,–
CN(C)c1cccc(O)c1,inactive,–
O=[N+]([O-])C(CO)(CO)CO,inactive,–
Cc1cc(=O)[nH]c(C(C)C)n1,inactive,–
Oc1ccc(OCc2ccccc2)cc1,inactive,–
COC(=O)Nc1nc2ccc(Sc3ccccc3)cc2[nH]1,inactive,–
CCOC(=O)/C=C\C(=O)OCC,inactive,–
C=C1CC[C@H](O)CC1=C/C=C1\CCC[C@]2(C)[C@@H]([C@H](C)/C=C/[C@H](C)C(C)C)CC[C@@H]12,inactive,–
Cc1ccc(C(=O)O)o1,inactive,–
CCCCOCCO,inactive,–
